High-throughput results: PubChem, several laboratories
Only some compounds are listed: those with a hit (about 4.3% of all), similar ones and a draw of the others.
FAS TE block: FAS thioesterase (human) inhibition; inhibition, % at 15 µM; hit rate 0.67% among 360,000; AID 602261; recombinant FAS-TE, OMFH fluorogenic substrate, fluorescence endpoint; P49327;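 active = compounds whose normalised, plate-corrected inhibition of enzyme fluorescence in the single-dose primary screen is 50% or more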
Target sequence (P49327 whole entry, looked up): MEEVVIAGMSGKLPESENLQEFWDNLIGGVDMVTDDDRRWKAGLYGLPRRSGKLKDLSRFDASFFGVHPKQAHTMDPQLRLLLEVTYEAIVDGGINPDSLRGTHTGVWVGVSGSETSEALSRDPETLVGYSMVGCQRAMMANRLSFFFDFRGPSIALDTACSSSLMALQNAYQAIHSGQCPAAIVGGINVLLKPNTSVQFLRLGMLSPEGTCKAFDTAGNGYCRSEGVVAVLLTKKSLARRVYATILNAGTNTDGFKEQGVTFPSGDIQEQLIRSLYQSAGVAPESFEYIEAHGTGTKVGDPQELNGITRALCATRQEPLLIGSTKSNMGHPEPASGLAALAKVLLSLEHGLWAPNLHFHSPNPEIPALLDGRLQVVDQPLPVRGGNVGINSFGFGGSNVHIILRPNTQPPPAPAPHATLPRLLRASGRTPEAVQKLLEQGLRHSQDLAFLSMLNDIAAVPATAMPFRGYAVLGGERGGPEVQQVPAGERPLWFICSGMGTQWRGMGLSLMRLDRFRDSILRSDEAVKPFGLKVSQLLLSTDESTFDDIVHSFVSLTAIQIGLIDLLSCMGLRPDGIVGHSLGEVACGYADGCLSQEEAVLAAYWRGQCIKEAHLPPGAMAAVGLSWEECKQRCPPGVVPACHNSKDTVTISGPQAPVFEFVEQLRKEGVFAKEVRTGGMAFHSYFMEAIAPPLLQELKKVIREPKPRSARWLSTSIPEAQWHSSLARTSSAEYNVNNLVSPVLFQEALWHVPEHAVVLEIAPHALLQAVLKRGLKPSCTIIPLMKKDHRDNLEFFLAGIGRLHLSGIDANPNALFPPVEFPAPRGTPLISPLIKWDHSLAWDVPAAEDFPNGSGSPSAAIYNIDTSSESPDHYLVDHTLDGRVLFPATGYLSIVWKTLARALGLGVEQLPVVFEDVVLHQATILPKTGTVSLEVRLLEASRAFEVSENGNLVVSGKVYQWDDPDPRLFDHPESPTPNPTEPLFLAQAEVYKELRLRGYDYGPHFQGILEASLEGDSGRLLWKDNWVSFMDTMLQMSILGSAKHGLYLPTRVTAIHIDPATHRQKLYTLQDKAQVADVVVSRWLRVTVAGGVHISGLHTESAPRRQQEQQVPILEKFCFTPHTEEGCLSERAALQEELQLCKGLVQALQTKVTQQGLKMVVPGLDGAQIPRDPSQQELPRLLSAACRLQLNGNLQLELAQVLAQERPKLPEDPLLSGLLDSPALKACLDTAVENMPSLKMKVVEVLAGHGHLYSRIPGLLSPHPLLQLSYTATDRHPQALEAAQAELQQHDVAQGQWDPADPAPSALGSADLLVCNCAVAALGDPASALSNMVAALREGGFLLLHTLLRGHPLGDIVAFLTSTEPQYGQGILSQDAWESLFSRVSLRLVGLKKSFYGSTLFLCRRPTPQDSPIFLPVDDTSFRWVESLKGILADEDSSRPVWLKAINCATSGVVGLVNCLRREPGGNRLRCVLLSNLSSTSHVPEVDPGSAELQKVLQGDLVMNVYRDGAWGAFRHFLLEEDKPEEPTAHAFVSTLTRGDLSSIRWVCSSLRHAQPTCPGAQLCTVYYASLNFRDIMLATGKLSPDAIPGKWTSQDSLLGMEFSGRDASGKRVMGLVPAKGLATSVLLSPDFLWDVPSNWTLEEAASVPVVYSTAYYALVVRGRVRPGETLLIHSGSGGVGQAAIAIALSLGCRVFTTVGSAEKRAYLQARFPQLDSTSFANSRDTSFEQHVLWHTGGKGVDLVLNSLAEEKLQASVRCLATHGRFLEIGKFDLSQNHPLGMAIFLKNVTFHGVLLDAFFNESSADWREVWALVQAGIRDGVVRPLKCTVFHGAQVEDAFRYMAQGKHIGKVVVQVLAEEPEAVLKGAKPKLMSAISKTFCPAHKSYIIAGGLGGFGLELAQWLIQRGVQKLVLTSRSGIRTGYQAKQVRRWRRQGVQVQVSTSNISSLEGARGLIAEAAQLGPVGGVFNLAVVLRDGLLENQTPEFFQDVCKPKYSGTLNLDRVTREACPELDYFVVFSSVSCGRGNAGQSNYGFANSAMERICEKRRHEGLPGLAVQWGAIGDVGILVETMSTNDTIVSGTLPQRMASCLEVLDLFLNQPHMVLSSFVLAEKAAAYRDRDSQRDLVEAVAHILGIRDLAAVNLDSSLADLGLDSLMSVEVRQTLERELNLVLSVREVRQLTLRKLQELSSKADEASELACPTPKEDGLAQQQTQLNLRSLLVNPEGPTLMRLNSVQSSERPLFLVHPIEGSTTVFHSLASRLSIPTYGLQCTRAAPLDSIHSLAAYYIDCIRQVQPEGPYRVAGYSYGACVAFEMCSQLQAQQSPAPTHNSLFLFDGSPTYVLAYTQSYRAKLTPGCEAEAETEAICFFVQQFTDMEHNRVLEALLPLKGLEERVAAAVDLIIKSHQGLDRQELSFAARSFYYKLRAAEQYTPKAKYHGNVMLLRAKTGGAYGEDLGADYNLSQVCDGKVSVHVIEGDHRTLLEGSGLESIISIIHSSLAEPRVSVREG
NadD block: inhibitors of Staphylococcus aureus NadD | purified NadD enzyme, colorimetric absorbance read-out | inhibition, % at 20 µM | hit rate 0.78% among 360,000; in the data active = inhibition above about 26%
NR3A LBD binder: NR3A (human) ligand-binding domain modulation; NR3A LBD differential scanning fluorimetry, Tm shift; 0% = protein alone, 100% = glycine-bound protein; Tm shift relative to glycine control, % at 25 µM; hit rate 2.5% among 340,000;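 active = melting temperature shift of at least 10% of the positive control shift, at one fixed dose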
rCAG RNA binder: molecules binding r(CAG) RNA repeats; inhibition, % at 3 µM; AID 651821; hit rate 1.3% among 370,000; r(CAG) RNA repeat, TO-PRO-1 dye displacement fluorescence;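 active = inhibition above the plate cutoff, the mean of all test compounds on that plate plus 3 SD, cut at about 35% in these data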;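 note: higher means more dye released from RNA so lower well fluorescence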
NadD inh conf: NadD (S. aureus) inhibition, single concentration confirmation. hit rate 13% among 2,000. purified S. aureus NadD, colorimetric enzyme assay. inhibition, % at 20 µM. shares compounds with NadD block; in the data active = inhibition mostly above about 42%, no sharp cut-off; inactive = mostly below about 42%
Each line names hits and unclear results; the compound was inactive in the other large screens (follow-up assays come after a bar, where shown).

CCn1c2ccccc2c2cc(N=C3SC(CC(=O)Nc4ccccc4)C(=O)N3C)ccc21 (configuration not stated)	NadD block 31 | NadD inh conf inactive
Oc1ccc(Nc2nc(-c3cccs3)cs2)cc1	NadD block 33 | NadD inh conf 62
S=C1NCN(CC2CC2)CN1	none (no result: FAS TE block, NadD block, NR3A LBD binder)
CC(C)c1ccc(NC(=O)CSc2nnc(-c3ccco3)n2C)cc1	none (no result: FAS TE block, NadD block, NR3A LBD binder)
CC(C)C[C@H]1CN([C@@H](Cc2ccc(O)cc2)CN2CCC[C@@H]2CN2C(=O)C(=O)NC[C@@H]2Cc2ccccc2)C(=O)C(=O)N1CC1CCCCC1	NadD block 31 | NadD inh conf inactive
COc1ccc(NS(=O)(=O)c2ccc3nc(COc4cccc5ccccc45)[nH]c3c2)cc1	NadD block 37.6, NR3A LBD binder 17.1 | NadD inh conf inactive
CCCCn1c(NC(=O)c2ccc(Br)o2)c(S(=O)(=O)c2ccccc2)c2nc3ccccc3nc21	none
COc1ccc(-c2cccc(C3CC=CC4C3C(=O)N(Cc3ccccc3)C4c3ccc4ccccc4c3)c2)cc1 (configuration not stated)	NadD block 31 | NadD inh conf inactive
Cc1ccc2nc(N/N=C\c3ccc([N+](=O)[O-])o3)nc(-c3ccccc3)c2c1	NadD block 37 | NadD inh conf inactive
CCCCCCCCCCCCCCCC[n+]1cccc(C(=O)N(CC)CC)c1	none
O=C(O)CC(Sc1ccc(Cl)cc1)C(=O)Nc1ccccc1 (configuration not stated)	none (no result: FAS TE block, NadD block, NR3A LBD binder)
Nc1c(C(=O)O)sc2nc(-c3ccc(F)cc3)cc(-c3ccccc3)c12	NadD block 37 | NadD inh conf inactive
COC(=O)[C@]12CCCCC=C1N(Cc1ccc(OC)cc1)C(=O)[C@@H]2CC(=O)N1CCSCC1	none (no result: FAS TE block, NadD block, NR3A LBD binder)
COc1ccc(C(=O)NC2CCN(CC(=O)NCc3ccccc3F)CC2)cc1	NadD block 40 | NadD inh conf inactive
O=c1cc(CSc2nc(NCc3ccc(Cl)cc3)c3ccccc3n2)nc2ccc(Cl)cn12	NadD block 33 | NadD inh conf inactive
CCN1CCc2c(sc(NC(=O)Cc3ccccc3)c2C(N)=O)C1	none
O=C(CSc1nnc(-c2ccccc2)n1-c1ccc(Cl)cc1)c1ccccc1Br	none (no result: FAS TE block, NadD block, NR3A LBD binder)
COC(=O)c1ccc(NC(=O)COc2ccc(C3C(C#N)=C(N)Oc4c3ccc3ccccc43)cc2OC)cc1 (configuration not stated)	NadD block 51 | NadD inh conf inactive
CC1(C)CC(=O)C=C(C2CC2)C1=O	none (no result: FAS TE block, NadD block, NR3A LBD binder)
Cc1ccc(-c2csc3ncnc(SCc4ccc(C(=O)O)cc4)c23)cc1	NadD block 31.9 | NadD inh conf inactive
Cc1cc(OCC(=O)Nc2ccc(N3CCCC3)cc2)cc(C)c1Cl	NadD block 43 | NadD inh conf inactive
CN1C(=O)S/C(=C\c2ccccc2OCc2ccc(C(=O)O)cc2)C1=O	none
COc1ccc(Cn2cc(COC(=O)N3CCOCC3)nn2)cc1	none (no result: FAS TE block, NadD block, NR3A LBD binder)
COC(=O)[C@]12C[C@H](CC(=O)NCc3cccc(C(F)(F)F)c3)C(=O)N(Cc3ccco3)C1=C[C@H](C(C)(C)C)O[C@@H]2C	none (no result: FAS TE block, NadD block, NR3A LBD binder)
CCCCS(=O)(=O)N1C2=NC3=C(C(=O)N(CCOC)C3=O)C3N(C)c4ccccc4[C@]23C[C@H]1CO (some centres not stated)	none (no result: FAS TE block, NadD block, NR3A LBD binder)
COC(=O)[C@H](Cc1ccccc1)N[C@H](c1ccc(OC)cc1)[C@@H](O)Cc1ccccc1	none (no result: FAS TE block, NadD block, NR3A LBD binder)
COc1ccc(Cl)cc1C(=O)Nc1ccc2c(c1)OCCO2	none
CCOC(=O)CC[C@@H]1CC[C@]2(CCCN(Cc3nccn3C)C2)O1	none (no result: FAS TE block, NadD block, NR3A LBD binder)
Cc1c(-c2cccc(Cl)c2)nc2ccccc2c1C(=O)OC/C(O)=C(\C#N)c1nc2ccccc2[nH]1	NadD block 70 | NadD inh conf inactive
O=C(NCc1cccc(F)c1)c1cccc2c1C(=O)c1ccc(N3CCOCC3)cc1S2(=O)=O	none
C=C(CN(C)C)C(=O)c1cc(C)ccc1C	NadD block 32, NR3A LBD binder 11 | NadD inh conf inactive
O=C(Nc1ccc(-c2ccco2)cc1)C1CCCN(Cc2ccc(CO)o2)C1 (configuration not stated)	none
CCOC(=O)[C@@]12CCC3=C1N(CCC3)C(=O)[C@H](CC(=O)NCc1cccc(C(F)(F)F)c1)C2	none (no result: FAS TE block, NadD block, NR3A LBD binder)
COc1cc(C(=O)NN=C2c3ccccc3-c3ccccc32)cc(OC)c1OC	none (no result: FAS TE block, NadD block, NR3A LBD binder)
Cc1ccc(C(=O)Nc2ccc(N3CCCCC3)cc2)cc1	none
CCOC(=O)c1sc(NC(=O)c2cc3n(n2)C(C(F)(F)F)CC(c2cccs2)N3)c(C(=O)OCC)c1C (configuration not stated)	NadD block 30 | NadD inh conf inactive
CCCCCCc1cc2cc(/C(N)=N/NC(=O)c3ccncc3)c(=O)oc2cc1O	NadD block 61 | NadD inh conf inactive
CCOC(=O)[C@@]12CCCC=C1N(CCc1ccc(Cl)cc1)C(=O)[C@H]2CC(=O)NCCc1ccccc1OC	none (no result: FAS TE block, NadD block, NR3A LBD binder)
O=c1cc(CN2CCN(C/C=C/c3ccccc3)CC2)c2cc(O)c(-c3ccccc3)cc2o1	NadD block 39 | NadD inh conf inactive
N#Cc1c(N2CCN(c3ccc(F)cc3)CC2)nc(N)c2c(N)nc3c(c12)CC(=O)N3C1CC1	NadD block 43.8 | NadD inh conf inactive
CCOc1cc(/C=N/NC(=O)CNc2ccc(C)cc2)ccc1OC(=O)c1ccccc1	NadD block 32.5 | NadD inh conf inactive
Cc1ccc(C)c(N2CCN(C(=O)c3ccc(Cn4c(=S)[nH]c5ccc(N6CCOCC6)cc5c4=O)cc3)CC2)c1	NadD block 30 | NadD inh conf inactive
Cc1cccc(N=C2NN=C(c3c(C)[nH]c4ccccc34)CS2)c1	NadD block 36, NR3A LBD binder 19 | NadD inh conf inactive
COc1ccc(-c2nnc(NC(=O)c3ccc(S(=O)(=O)N4CCc5ccccc5C4)cc3)o2)cc1	NadD block 84 (no result: rCAG RNA binder) | NadD inh conf inactive
COC(=O)[C@]12C[C@H](CC(=O)NCc3ccc(OC)c(OC)c3)C(=O)N(Cc3ccco3)C1=C[C@H](C(C)(C)C)O[C@@H]2C	none (no result: FAS TE block, NadD block, NR3A LBD binder)
O=C(N/N=C/C=C\c1ccccc1[N+](=O)[O-])c1cc(-c2ccc3ccccc3c2)n[nH]1	NadD block 43, NR3A LBD binder 18 | NadD inh conf 27
C/C(CC1CC(COCC(C)C)OC1=O)=N\Nc1nc(-c2ccccc2)cs1 (configuration not stated)	NadD block 28 | NadD inh conf inactive
COc1ccc(C(=O)CC2(O)C(=O)N(CN3CCOCC3)c3ccc(Br)cc32)cc1 (configuration not stated)	none (no result: FAS TE block, NadD block, NR3A LBD binder)
COc1ccccc1CCn1cnc(-c2ccccc2)c1CC(C)C	none (no result: FAS TE block, NadD block, NR3A LBD binder)
CCN1CCN(c2nc3c(C)cccn3c(=O)c2/C=C(\C#N)S(=O)(=O)c2ccccc2)CC1	none
O=C(NCc1cccc(OC(F)(F)F)c1)c1cccc2c1C(=O)c1ccc(-c3ccc(F)cc3OCc3ccccc3)cc1S2(=O)=O	NadD block 48.2 | NadD inh conf inactive
O=C(CSc1nnc2scc(-c3ccccc3)n12)Nc1nsc(-c2ccc(Cl)cc2)n1	NadD block 41 | NadD inh conf inactive
Cc1cc(Br)c2nc(-c3ccccc3)c(Cc3cccc(Cl)c3)n2c1	NadD block 31 (no result: NR3A LBD binder) | NadD inh conf inactive
CCCCc1c(-c2ccccc2OC)ncn1C(C)c1ccccc1 (configuration not stated)	none (no result: FAS TE block, NadD block, NR3A LBD binder)
COc1ccc2c(c1)CN1C(=O)N(CC(C)C)S(=O)(=O)CC21 (configuration not stated)	none (no result: FAS TE block, NadD block, NR3A LBD binder)
